The source of these data is PubChem BioAssay.

SMILES strings stand for the structures. Calls of active or inactive are those of the source.

Assay [1] is described as follows: E. coli DRC41 culture turbidity changes, primary screen, E. coli filamentation inducer project, strain DRC41, OD650, 48 h (AID 1152).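 Note: E. coli MC1000 strain DRC41 lacking acrAB efflux pump and sulA.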 The note with it: E. coli DRC41 (acrAB sulA), higher = more signal, called active from +8 up or from −8 down.
The nature of assay [2]: small-molecule binders of probe aLefty1, primary screen, biochemical, small-molecule microarray, 635/667 nm fluorescence (AID 1153).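 Note: score merges spot fluorescence with signal-to-noise ratio from the scanned slide images.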 As to conditions: higher = more signal.
Assay [3] in a line: PSAC antagonists in infected red cells, primary screen, cell-based, P. falciparum Indochina, OD700, 1 h (AID 1154). The note with it: P. falciparum Indochina infected RBC osmotic lysis, higher = more signal, called active from +8 up or from −8 down.
The nature of assay [4]: PSAC antagonists in infected red cells, primary screen, cell-based, P. falciparum Indochina, OD700, 2 h (AID 1155).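 Note: lysis reports solute entry through the parasite surface anion channel PSAC; channel blockers reduce lysis of infected cells.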 As to conditions: P. falciparum Indochina infected erythrocytes, osmotic lysis OD700; higher = more signal, called active from +8 up or from −8 down.
Assay [5] is described as follows: osmotic lysis modulators in infected erythrocytes, primary screen, PSAC antagonist project, cell-based, P. falciparum Indochina, OD700, 3 h (AID 1156). The note with it: higher = more signal, called active from +8 up or from −8 down.
Assay [6] is described as follows: PSAC antagonists in infected red cells, primary screen, cell-based, P. falciparum Indochina, OD700, 18 h (AID 1157). As to conditions: P. falciparum Indochina infected erythrocytes, osmotic lysis OD700, 18 h; higher = more signal, called active from +8 up or from −8 down.
Assay [7] in a line: modulators of S6 phosphorylation in cells, primary screen, cell-based, A549, cytoblot, luminescence, serum-stimulated (AID 1158).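 Note: serum-stimulated A549 lung adenocarcinoma cells; signal is phosphorylated S6 detected by cytoblot immunostaining with HRP secondary.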 As to conditions: A549 phospho-S6 cytoblot, 5 h, higher = more signal.
Assay [8] addresses NADPH oxidase 2 (Homo sapiens) (UniProt P04839). Kind of assay: NOX2-dependent H2O2 signal modulators, primary screen, NOX inhibitor project, cell-based, HEK293-NOX2, PMA-stimulated, Amplex Red fluorescence (AID 1159). Note: test concentration not given here. The note with it: 45 min, higher = more signal, called active from +8 up or from −8 down.
Assay [9] concerns the target NADPH oxidase 4 (Homo sapiens) (UniProt Q9NPH5). Kind of assay: NOX4-dependent H2O2 signal modulators, primary screen, NOX inhibitor project, cell-based, HEK293-NOX4, tetracycline-induced, Amplex Red fluorescence (AID 1160). As to conditions: 45 min, higher = more signal, called active from +8 up or from −8 down.
The target in assay [10] is NADPH oxidase 5 (Homo sapiens) (UniProt Q96PH1). Kind of assay: NOX5-dependent H2O2 signal modulators, primary screen, NOX inhibitor project, cell-based, HEK293-NOX5, Amplex Red fluorescence (AID 1161). As to conditions: HEK293-NOX5, ionomycin, 45 min, higher = more signal.
Sequence of NADPH oxidase 5 (Homo sapiens) (Q96PH1 whole entry, looked up): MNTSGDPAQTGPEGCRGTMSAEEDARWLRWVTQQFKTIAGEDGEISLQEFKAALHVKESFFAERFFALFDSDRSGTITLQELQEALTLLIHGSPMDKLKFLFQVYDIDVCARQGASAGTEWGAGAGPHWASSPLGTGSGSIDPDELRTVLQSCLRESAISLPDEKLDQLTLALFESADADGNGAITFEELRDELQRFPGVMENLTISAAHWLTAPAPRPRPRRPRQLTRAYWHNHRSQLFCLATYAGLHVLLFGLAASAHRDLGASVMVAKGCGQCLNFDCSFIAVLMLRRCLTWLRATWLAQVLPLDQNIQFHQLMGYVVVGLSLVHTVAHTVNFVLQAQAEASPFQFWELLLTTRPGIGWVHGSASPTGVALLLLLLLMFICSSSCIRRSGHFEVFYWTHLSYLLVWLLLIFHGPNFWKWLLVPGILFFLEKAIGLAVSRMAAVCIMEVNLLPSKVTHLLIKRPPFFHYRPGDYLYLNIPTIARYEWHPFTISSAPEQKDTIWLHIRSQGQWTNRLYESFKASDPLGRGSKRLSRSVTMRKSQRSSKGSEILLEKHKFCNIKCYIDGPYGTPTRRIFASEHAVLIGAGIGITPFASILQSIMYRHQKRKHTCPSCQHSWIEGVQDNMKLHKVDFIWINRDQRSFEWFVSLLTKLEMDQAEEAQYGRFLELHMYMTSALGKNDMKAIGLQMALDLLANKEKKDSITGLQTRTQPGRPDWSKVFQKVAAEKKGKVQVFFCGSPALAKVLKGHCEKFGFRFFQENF

Sequence of NADPH oxidase 2 (Homo sapiens) (P04839 whole entry, looked up): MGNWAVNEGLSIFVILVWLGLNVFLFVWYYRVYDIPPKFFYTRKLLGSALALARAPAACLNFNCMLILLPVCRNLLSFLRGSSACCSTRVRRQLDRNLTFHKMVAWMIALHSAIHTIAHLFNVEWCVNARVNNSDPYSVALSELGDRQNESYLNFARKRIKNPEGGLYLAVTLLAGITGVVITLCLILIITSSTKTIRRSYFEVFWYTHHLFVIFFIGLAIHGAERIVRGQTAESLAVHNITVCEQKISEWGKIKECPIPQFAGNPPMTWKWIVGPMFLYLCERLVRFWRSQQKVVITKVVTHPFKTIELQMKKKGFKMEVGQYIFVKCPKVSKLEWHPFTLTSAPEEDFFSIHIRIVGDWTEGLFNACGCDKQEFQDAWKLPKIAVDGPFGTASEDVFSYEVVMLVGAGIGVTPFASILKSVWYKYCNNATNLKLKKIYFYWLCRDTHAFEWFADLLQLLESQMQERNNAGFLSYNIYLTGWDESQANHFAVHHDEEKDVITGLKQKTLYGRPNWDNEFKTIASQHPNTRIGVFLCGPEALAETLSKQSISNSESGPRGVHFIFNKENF
Sequence of NADPH oxidase 4 (Homo sapiens) (Q9NPH5 whole entry, looked up): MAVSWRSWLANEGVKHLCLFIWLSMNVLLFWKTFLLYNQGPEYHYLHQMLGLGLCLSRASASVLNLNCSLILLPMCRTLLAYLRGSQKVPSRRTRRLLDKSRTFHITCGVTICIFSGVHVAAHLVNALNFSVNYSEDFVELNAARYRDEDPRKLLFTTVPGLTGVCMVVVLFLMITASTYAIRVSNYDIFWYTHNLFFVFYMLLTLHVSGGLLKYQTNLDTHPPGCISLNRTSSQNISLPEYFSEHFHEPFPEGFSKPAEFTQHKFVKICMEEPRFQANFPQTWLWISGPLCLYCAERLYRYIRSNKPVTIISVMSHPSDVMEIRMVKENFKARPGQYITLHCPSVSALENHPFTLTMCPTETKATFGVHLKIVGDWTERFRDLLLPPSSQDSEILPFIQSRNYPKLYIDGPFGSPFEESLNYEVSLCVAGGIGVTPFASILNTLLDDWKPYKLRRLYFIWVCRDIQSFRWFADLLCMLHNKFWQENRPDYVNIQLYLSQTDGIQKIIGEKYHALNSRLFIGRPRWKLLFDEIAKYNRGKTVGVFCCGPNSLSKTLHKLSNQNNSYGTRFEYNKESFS

Consider `COC(=O)[C@H](Cc1ccccc1)N[C@@H](/C=C/C1CC1)[C@H](O)Cc1ccccc1`, for which the z-score is 0.0327 (inactive) in assay [1]; 0.738 (inactive) in assay [3]; 0.229 (inactive) in assay [4]; -0.592 (inactive) in assay [5]; 0.428 (inactive) in assay [6]; -0.162 in assay [7]. Also, the figures for the z-score in assay [8], in [9] and in assay [10] were 0.42 (inactive), -0.135 (inactive) and -1.41, respectively. In assay [2], the composite z-score was -0.239.
As to `CO[C@H]1O[C@H](CO)[C@@H](OC(=O)Nc2ccc(Oc3ccccc3)cc2)[C@H](OC(=O)Nc2ccc3c(c2)OCO3)[C@H]1OC(=O)Nc1ccc2c(c1)OCO2`, the z-score was 0.97 (inactive) in [1]; 7.24 (inactive) in [3]; 0.996 (inactive) in assay [4]; 0.902 (inactive) in [5]; 0.397 (inactive) in [6]; 1.2 in assay [7]. For the same compound, the z-score in assay [8] is 0.706 (inactive); in assay [9], -1.65 (inactive); in assay [10], -0.714. In addition, in assay [2], the composite z-score turned out to be 0.523.
For `C=C(COC)/C(=C/C[C@@H](OC(C)=O)c1ccc(OCCO)cc1)c1cnc2ccccc2c1`, the z-score in [1] was 2.11 (inactive); in assay [3] it was 20.2 (active); in [4], 3.53 (inactive); in assay [5] it was 0.844 (inactive); in assay [6] it was -0.282 (inactive); in [7] it was 1.81. Further, the results for the z-score in assay [8], in [9] and in assay [10] were -2.04 (inactive), -0.287 (inactive) and -1.08, respectively. This compound also gave a composite z-score in [2] of 0.127.
Regarding `CO[C@H]1O[C@H](CO)[C@@H](OC(=O)Nc2ccc(C(F)(F)F)cc2)[C@H](OC(=O)Nc2ccc3c(c2)OCO3)[C@@H]1OC(=O)Nc1ccc2c(c1)OCO2`, the z-score in [1] was -0.112 (inactive); in [3], 25.8 (active); in assay [4], 15.3 (active); in assay [5], 3.6 (inactive); in [6], 1.77 (inactive); in [7], -0.176. Further, the z-score in assay [8] was -0.794 (inactive); in assay [9] it was -0.393 (inactive); in assay [10] it was -0.486. In assay [2], this compound displayed a composite z-score of 0.199.
For the compound `COC(=O)[C@@]1(Cc2ccc(OC)cc2)[C@H]2c3cc(C(=O)N4CCCC4)n(Cc4ccc(O)c(OC)c4)c3C[C@H]2CN1C(=O)c1ccccc1`, the z-score in [1] is -0.703 (inactive); in [3], 5.08 (inactive); in [4], 0.722 (inactive); in assay [5], 1.04 (inactive); in [6] it was 0.739 (inactive); in [7], 0.299. Moreover, the z-score in assay [8] was -2.31 (inactive); in assay [9] it was -4.7 (inactive); in [10] it was -4.33. This compound yielded a composite z-score in [2] of 0.622.
As for `Cc1ccc(S[C@]2(C(=O)NC3CC3)CC(=O)N(Cc3ccccc3)[C@@H]2c2ccc(CO)cc2I)cc1`, the z-score in [1] is 1.24 (inactive); in assay [3] it was 7.63 (inactive); in assay [4] it was 1.12 (inactive); in [5], -0.282 (inactive); in assay [6], 0.401 (inactive); in assay [7], 0.402. Further, the figures for the z-score in assay [8], in assay [9] and in assay [10] were 1.7 (inactive), -1.16 (inactive) and 1.1, respectively. The compound also displayed a composite z-score in assay [2] of 0.238.
Take `CCS[C@H]1[C@@H](C(=O)O)[C@H](c2ccc(C)cc2)N(S(=O)(=O)c2ccc(C)cc2)[C@@H]1CC`: the z-score in [1] was 0.409 (inactive); in [3], 1.56 (inactive); in [4], 1.02 (inactive); in assay [5], -0.129 (inactive); in assay [6] it was 0.831 (inactive); in assay [7] it was -0.0726. The results for the z-score in [8], in assay [9] and in assay [10] were 0.983 (inactive), -0.149 (inactive) and 0.271, respectively. Further, the composite z-score in assay [2] worked out at 0.157.
Take `COc1cc(Br)cc(C(O)C2C=CC3C(=O)N(C)C(=O)C3N2N2CCCCC2)c1OC` (stereo not given): the z-score in [1] is -1.8 (inactive); in assay [3] it was 0.712 (inactive); in assay [4], 1.27 (inactive); in [5], 0.126 (inactive); in assay [6] it was 1.17 (inactive); in assay [7], -1.45. The z-score in [8] is 0.524 (inactive); in assay [9], -3.5 (inactive); in [10], -0.637. Also, the composite z-score in [2] was determined as 0.152.
For the compound `C=CCN1C(=O)[C@]2(O[C@H](CCn3cc([C@H](O)c4ccccc4)nn3)[C@@H]([Si](C)(C)c3ccc(OC)cc3)[C@@H]2C)c2cc(N3CCC3=O)ccc21`, the z-score in assay [1] was 0.894 (inactive); in [3] it was 3.76 (inactive); in assay [4], 1.05 (inactive); in assay [5], 2.62 (inactive); in assay [6], 0.721 (inactive); in [7] it was 2.02. Further, the figures for the z-score in assay [8], in [9] and in assay [10] were 0.632 (inactive), -0.709 (inactive) and -1.74, respectively. The same compound had a composite z-score in assay [2] of 0.188.
For the compound `CC(C)NC(=O)[C@@]1(c2ccc([N+](=O)[O-])cc2)CC(=O)N(C2CCCCC2)[C@@H]1c1ccc(CO)cc1I`, the z-score in [1] is 1.36 (inactive); in [3] it was 15.8 (active); in assay [4], 2.08 (inactive); in assay [5], 1.07 (inactive); in assay [6] it was 0.966 (inactive); in assay [7], -0.0892. Besides, the z-score in assay [8] is 0.824 (inactive); in assay [9], -1.57 (inactive); in assay [10], 1.45. In assay [2], this compound yielded a composite z-score of 0.533.
Take `COC(=O)[C@@]1(Cc2ccccc2)[C@H]2c3cc(C(=O)N4CCCC4)n(Cc4ccc(S(C)(=O)=O)cc4)c3C[C@H]2CN1C(=O)c1ccccc1`: the z-score in assay [1] was -0.94 (inactive); in assay [3], 1.98 (inactive); in assay [4], 0.238 (inactive); in assay [5], 0.716 (inactive); in assay [6], 0.742 (inactive); in assay [7], -0.121. Moreover, the z-score in assay [8] is 0.613 (inactive); in [9], -1.16 (inactive); in assay [10] it was -1.9. Also, the composite z-score in assay [2] was 0.198.
Take `COC(=O)[C@@]1(Cc2ccc(F)cc2)[C@H]2c3cc(C(=O)N4CCCC4)n(Cc4ccc(S(C)(=O)=O)cc4)c3C[C@H]2CN1C(=O)c1ccccc1`: the z-score was -1.75 (inactive) in [1]; 2.29 (inactive) in assay [3]; 0.675 (inactive) in [4]; 0.775 (inactive) in assay [5]; 0.643 (inactive) in [6]; -0.339 in assay [7]. In addition, the z-score in assay [8] is 0.949 (inactive); in [9] it was -0.138 (inactive); in assay [10], -0.744. For the same compound, the composite z-score in assay [2] turned out to be 1.24.
Turning to `CCCCCCc1nc(-c2ccc(OC)nc2)cc2c1[Si](C(C)C)(C(C)C)O[C@H]2c1ccccc1`, the z-score in assay [1] was -1.03 (inactive); in assay [3] it was 0.614 (inactive); in assay [4] it was 0.139 (inactive); in assay [5], 0.245 (inactive); in assay [6], -0.353 (inactive); in [7], -0.168. In addition, the z-score in assay [8] was 0.0155 (inactive); in [9], -0.95 (inactive); in assay [10] it was -1.64. In assay [2], the composite z-score was -0.0559.
